NCF1 inh: p47phox/p22phox peptide binding inhibitors, primary screen, biochemical, uHTS, NADPH oxidase regulatory subunit; AID 1274, 2008; 220,000 compounds, 0.53% hits; inhibition, % at 24.7 µM; Neutrophil cytosol factor 1 (Homo sapiens), P14598; fluorescence polarization, 2 h;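 active means inhibition above about 30%, limit read from the data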;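 further: 0% = p47phox with labelled peptide and 100% = labelled peptide alone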
Target sequence (P14598 whole entry, looked up): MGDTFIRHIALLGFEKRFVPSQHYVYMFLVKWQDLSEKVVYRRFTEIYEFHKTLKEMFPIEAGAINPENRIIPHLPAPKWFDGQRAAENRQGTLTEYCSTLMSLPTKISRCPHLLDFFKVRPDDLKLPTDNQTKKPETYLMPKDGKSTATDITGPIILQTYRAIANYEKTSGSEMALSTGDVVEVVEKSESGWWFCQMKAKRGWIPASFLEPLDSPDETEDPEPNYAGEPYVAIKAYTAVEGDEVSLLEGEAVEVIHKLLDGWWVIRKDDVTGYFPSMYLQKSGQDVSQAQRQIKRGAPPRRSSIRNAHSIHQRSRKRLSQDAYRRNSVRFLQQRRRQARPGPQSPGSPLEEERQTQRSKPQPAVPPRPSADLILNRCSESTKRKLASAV
Redox H2O2 prof: compounds producing H2O2 with reducing agent – biochemical, NIH compound library profiling, artefact control for MLSCN library redox annotation, primary screen | activation, % at 10 µM | 200,000 compounds, 0.03% hits | AID 878, 2007 | DTT-dependent redox cycling H2O2, phenol red/HRP absorbance; 100% = 100 µM peroxide control, 0% = buffer;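 active means activation of at least 50% relative to the plate's high and low controls in the primary single-dose screen; inactive means activation below 50%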;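 further: compound incubated with DTT at 0.8 mM final as the reducing agent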
Efa HMGR inh: inhibitors of E. faecalis class II HMGR, primary screen, biochemical, Enterococcus faecalis. HMG-CoA reductase (Enterococcus faecalis, mvaE). inhibition, % at 10 µM. purified E. faecalis HMGR, NADPH absorbance 340 nm kinetic. 190,000 compounds, 0.41% hits;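 active means inhibition above a set limit, the median over all tested compounds plus 3 SD, cut at about 9.5% in these data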;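 further: enzyme runs in reverse so mevalonate oxidation gives rising NADPH absorbance; 0% = complete reaction with DMSO and 100% = background rate lacking mevalonate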
Insulin prom up: insulin promoter activators in MIN6 cells, imaging, high-content screening, mouse beta cells; MIN6 insulin promoter-GFP reporter; active compounds read high; z-score at 5 µM; 190,000 compounds, 0.3% hits;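 active means z-score above 3 at 5 µM with at least 500 cells counted in the well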
Arbovirus inh: antivirals against arbovirus infection, primary screen, cell-based, full library, 10K replicate subset | arbovirus infection cell-based antiviral screen | inhibition, % at 10 µM | 200,000 compounds, 0.37% hits | AID 1251, 2008; in the data active means inhibition above about 30%
Autophagy mod: autophagy modulators in MEF cells, primary screen, imaging, high-content, MEF GFP-LC3. MEF GFP-LC3 puncta imaging; test concentration mostly 10 µM. calls only at 10 µM (by protocol). 190,000 compounds, 0.98% hits;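 active means percentage of spot-positive cells more than 3 SD above its plate mean, without a fluorescence outlier flag or 80% toxicity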;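 further: spot-positive cell cutoff set from DMSO-treated cells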
* = called active by the depositor; i = inactive; / = not tested or not shown; + = active, no number; ! = not active in a repeat. Only some compounds are listed: those with a hit (about 2.2% of all), similar ones and a draw of the others.

SMILES	NCF1 inh	Redox H2O2 prof	Efa HMGR inh	Insulin prom up	Arbovirus inh	Autophagy mod
CC(C)[C@H](NC(=O)C1(c2ccccc2)CCN(C(=O)OC(C)(C)C)CC1)C(=O)O	58.2*	-1.2	-3.3	0.65	6.4	i
CCOC(=O)CCn1c2nc(C)cc(C)c2c(=O)n1-c1ccccc1	33.9*	0.0	-0.7	0.49	1.1	i
Cc1ncc([N+](=O)[O-])n1CCO	15.8	-1.2	-2.1	0.11	9.8	i
CSc1nc(-c2ccc(Cl)cc2Cl)[nH]c(=O)c1C#N	3.0	-1.0	-5.3	0.17	42.1*	i
Cc1nc(CSc2ccc(Cl)cc2)cc(NCc2ccccc2)n1	-4.5	0.1	-9.9	-1.15	-12.0	i
NS(=O)(=O)c1ccc(NC(=S)Nc2ccn(Cc3cccc4ccccc34)n2)cc1	-12.8	-1.2	-1.4	/	10.8	i
O=C(NC1(C(F)(F)F)NC(=O)N(c2ccc(F)cc2)C1=O)c1cccs1 (centres undefined)	-4.3	0.0	-4.4	/	3.2	i
CC(CCCC(C)(C)O)NC(=O)c1ccc(OC2CCN(C(=O)C3CC3)CC2)cc1 (centres undefined)	1.0	-0.4	10.0*	0.22	4.0	i
Cc1ccc2nc(-c3cc(N)cc(N)c3)oc2c1	-17.9	-3.1	13.6*	2.41	-2.8	i
CCCCC1=CC2=C(c3ccco3)C(=O)C(C)(OC(=O)c3ccc(OC)cc3)C(=O)C2=CN1CC(C)C (centres undefined)	-1.7	/	/	4.34*	/	/
CC(=O)Nc1cc(C(=O)NCc2ccco2)ccc1Sc1ccc(C)cc1	-8.0	-0.3	-0.7	0.17	-7.3	i
COc1ccc(NC(=O)CCn2nc(C)cc2C)cc1	55.9*	0.7	3.6	2.05	3.3	i
Cc1ccc(S(=O)(=O)N2CCN(CC(=O)NC(=O)NCc3ccccc3)CC2)cc1C	-5.1	-0.4	-0.8	0.39	-8.9	i
O=C(O)c1ccc(Cl)c(S(=O)(=O)Nc2ccc3cn[nH]c3c2)c1	-7.1	-1.7	0.1	0.43	2.5	i
Cc1c(CN2CCCC(C(=O)c3cccc(OC(C)C)c3)C2)c(=O)n(-c2ccccc2)n1C (centres undefined)	-2.7	-0.4	-6.8	-0.29	-30.2	+
Cc1ccc(NC(=O)COc2ccc(Br)cc2CO)cc1	-6.6	0.1	-1.7	/	36.4*	i
CC(=O)/C(=C/N(C)C)Sc1ccc(C)cc1	-17.0	-0.4	-4.4	-0.45	4.7	i
O=C1c2cccc3cccc(c23)C(=O)N1CCN1CCN(C(=S)Nc2ccc(Cl)cc2)CC1	32.0*	0.9	-1.4	-0.45	6.2	i
O=C(O)c1cc(-c2ccc(Cl)cc2)n(-c2ccccc2)n1	4.2	-0.3	3.1	-0.02	8.0	i
O=C(NCC1CCCO1)c1cc(NS(=O)(=O)c2cccs2)cc(NS(=O)(=O)c2cccs2)c1 (centres undefined)	0.8	0.0	-1.4	-0.38	0.2	i
O=C(CSc1ncccn1)Nc1ccc2c(c1)CCC2	7.9	/	/	-0.19	/	/
N#C/C(=C/c1ccc(N2CCOCC2)o1)c1ccc(Cl)cc1	-73.6	-3.3	-6.1	/	-8.2	+
OCCC1CN(C/C(Cl)=C/c2ccccc2)CCN1C1CCCC1 (centres undefined)	-2.7	0.0	-2.9	-0.47	-26.8	+
O=C(c1ccco1)N1CCN(c2nc(-c3ccc(F)cc3)cs2)CC1	-20.6	1.6	-4.3	-0.34	30.8*	i
O=C(COc1cccnc1[N+](=O)[O-])Nc1ccc(S(=O)(=O)N2CCOCC2)cc1	-1.2	-0.6	-3.9	-0.77	18.4	i
SMILES	NCF1 inh	Redox H2O2 prof	Efa HMGR inh	Insulin prom up	Arbovirus inh	Autophagy mod
Fc1ccc(CNc2ncnc3c2cnn3-c2ccccc2)cc1	-8.8	2.2	3.4	-0.03	-11.0	+
CCc1ccc(C2=CC(c3cc(Br)ccc3F)n3ncnc3N2)cc1 (centres undefined)	-5.3	-3.3	2.0	0.34	62.1*	i
COc1cc(/C=C(\C#N)c2ccccn2)ccc1OCC(=O)Nc1ccc(Br)cc1	6.5	-0.1	-1.2	0.42	-35.2	i
Cc1ccc2c(c1)CCCN2C(=O)c1ccoc1C	-10.4	-1.0	-5.1	0.11	-6.1	i
CCOCCCNC(=O)/C=C1\Sc2ccccc2N(Cc2ccccc2F)C1=O	-5.8	-0.6	-2.1	2.34	-3.2	i
COc1ccc(NC(=O)Cc2coc3cc(C)ccc23)cn1	-9.6	-0.1	2.7	0.28	1.8	i
O=C(NCC1CC1)c1ccc(Oc2cc(Cl)cc(Cl)c2)o1	-20.0	/	/	0.32	/	/
CCC1=NN2C(=N)/C(=C\c3cccn3-c3c(C)cccc3C)C(=O)N=C2S1	-19.6	-1.3	-5.2	-0.33	31.4*	i
CC(=O)N1N=C(N)SC12CCCC2	-9.2	-0.4	10.6*	0.1	-3.3	i
Cc1ncc([N+](=O)[O-])n1CC(C)O (centres undefined)	-12.2	2.0	15.6*!	-0.15	3.0	i
Cc1cc(C)n(C(=O)COc2ccccc2C)n1	3.9	-0.3	13.0*	0.16	10.2	i
O=C(c1cnn2c(C(F)(F)F)cc(-c3ccc(Br)cc3)nc12)N1CCOCC1	-9.5	-0.1	0.8	0.29	7.9	i
CCOC(=O)c1c(N)sc(C(=O)OCCOC)c1C	-0.2	-2.9	12.7*	-1.09	-2.2	i
NC(=O)[C@@H]1CCCN1Cc1nc(Cc2ccccc2Cl)no1	5.5	-1.5	-2.8	-0.13	5.5	i
CCC(C(=O)OC)n1c(-c2ccccc2)nc2ccccc2c1=O (centres undefined)	-16.7	-0.4	12.0*	-0.96	-0.1	i
COc1cccc(CN=C2Nc3ccccc3CS2)c1	-5.9	-0.3	3.7	0.42	30.1*	i
c1cnc2ccc(C(c3nnnn3C3CCCCC3)N3CCN(C4CCCCC4)CC3)cc2c1 (centres undefined)	/	0.6	/	/	/	+
CC1OC(Oc2ccc3ccc(=O)oc3c2-c2c(O)ccc3cc(Oc4ccc5ccc(=O)oc5c4)c(=O)oc23)C(O)C(O)C1O (centres undefined)	-0.2	0.4	5.8	-0.1	5.3	i
CC(C)(C)c1ccc(NC(=O)COC(=O)C2(C)CC2(Cl)Cl)cc1 (centres undefined)	-6.2	0.1	0.2	-0.03	-11.4	i
CCCCN=Cc1c(C)[nH]n(-c2ccccc2)c1=S	-4.4	-0.9	-2.3	0.09	3.3	i
CCCC(C)NC(=O)COC(=O)c1cccc(NS(C)(=O)=O)c1 (centres undefined)	3.5	/	/	-0.22	/	/
